# Data from the supplement of paper PMC4466140.
# B1: unnamed (peptide)
# chain: AHFQPQRTAPKPPIS
# B2: unnamed (peptide)
# chain: DLFKPLPEPPTELGR
# Target: AgAbp1
# Assay: SPOT peptide array binding signal intensity (averaged, normalized) (arbitrary units (background-subtracted, floor 0; scale differs between SH3 domains)); higher = stronger binding of the SH3 domain to the peptide
# Procedure, shortened: (§1)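 Detection of bound protein relied on anti-GST antibody, an HRP anti-mouse secondary and luminol, with imaging and quantification in Genespotter. The bound protein was GST-fused SH3 domains from four yeast species, incubated at 10 μg/ml overnight at 4°C in TBS-based blocking buffer on cellulose membranes carrying synthetic 15-mer peptides with cysteines replaced by serines. Binding signal is normalized, background-subtracted spot intensity averaged over replicates, in arbitrary units that differ between domains.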
row,Binder,SPOT peptide array binding signal intensity
1,B1,2.5

# Target: AgBbc1
# Assay: as above
# Procedure, shortened: as §1
row,Binder,SPOT peptide array binding signal intensity
1,B1,89.8

# Target: AgBem1-D1
# Assay: as above
# Procedure, shortened: as §1
row,Binder,SPOT peptide array binding signal intensity
1,B1,58.8

# Target: AgBzz1-D1
# Assay: as above
# Procedure, shortened: as §1
row,Binder,SPOT peptide array binding signal intensity
1,B1,16

# Target: AgBzz1-D2
# Assay: as above
# Procedure, shortened: as §1
row,Binder,SPOT peptide array binding signal intensity
1,B1,54.5

# Target: AgCyk3
# Assay: as above
# Procedure, shortened: as §1
row,Binder,SPOT peptide array binding signal intensity
1,B1,≤ 0

# Target: AgFus1
# Assay: as above
# Procedure, shortened: as §1
row,Binder,SPOT peptide array binding signal intensity
1,B1,≤ 0

# Target: AgHof1
# Assay: as above
# Procedure, shortened: as §1
row,Binder,SPOT peptide array binding signal intensity
1,B1,3

# Target: AgHse1
# Assay: as above
# Procedure, shortened: as §1
row,Binder,SPOT peptide array binding signal intensity
1,B1,18

# Target: AgLsb1
# Assay: as above
# Procedure, shortened: as §1
row,Binder,SPOT peptide array binding signal intensity
1,B1,16.8

# Target: AgLsb4
# Assay: as above
# Procedure, shortened: as §1
row,Binder,SPOT peptide array binding signal intensity
1,B1,0.5

# Target: AgMyo5
# Assay: as above
# Procedure, shortened: as §1
row,Binder,SPOT peptide array binding signal intensity
1,B1,954

# Target: AgNbp2
# Assay: as above
# Procedure, shortened: as §1
row,Binder,SPOT peptide array binding signal intensity
1,B1,3970

# Target: AgRvs167
# Assay: as above
# Procedure, shortened: as §1
row,Binder,SPOT peptide array binding signal intensity
1,B1,0.583

# Target: AgSho1
# Assay: as above
# Procedure, shortened: as §1
row,Binder,SPOT peptide array binding signal intensity
1,B1,≤ 0

# Target: AgSla1-D1-D2
# Assay: as above
# Procedure, shortened: as §1
row,Binder,SPOT peptide array binding signal intensity
1,B1,≤ 0

# Target: AgSla1-D3
# Assay: as above
# Procedure, shortened: as §1
row,Binder,SPOT peptide array binding signal intensity
1,B1,1

# Target: CaAbp1-D1
# Assay: as above
# Procedure, shortened: as §1
row,Binder,SPOT peptide array binding signal intensity
1,B1,65.5

# Target: CaAbp1-D2
# Assay: as above
# Procedure, shortened: as §1
row,Binder,SPOT peptide array binding signal intensity
1,B1,33.8

# Target: CaBbc1
# Assay: as above
# Procedure, shortened: as §1
row,Binder,SPOT peptide array binding signal intensity
1,B1,743

# Target: CaBem1-D1
# Assay: as above
# Procedure, shortened: as §1
row,Binder,SPOT peptide array binding signal intensity
1,B1,958

# Target: CaBzz1-D1
# Assay: as above
# Procedure, shortened: as §1
row,Binder,SPOT peptide array binding signal intensity
1,B1,779

# Target: CaBzz1-D2
# Assay: as above
# Procedure, shortened: as §1
row,Binder,SPOT peptide array binding signal intensity
1,B1,136

# Target: CaCyk3
# Assay: as above
# Procedure, shortened: as §1
row,Binder,SPOT peptide array binding signal intensity
1,B1,≤ 0

# Target: CaFus1
# Assay: as above
# Procedure, shortened: as §1
row,Binder,SPOT peptide array binding signal intensity
1,B1,≤ 0

# Target: CaHof1
# Assay: as above
# Procedure, shortened: as §1
row,Binder,SPOT peptide array binding signal intensity
1,B1,≤ 0

# Target: CaHse1
# Assay: as above
# Procedure, shortened: as §1
row,Binder,SPOT peptide array binding signal intensity
1,B1,2.5

# Target: CaLsb1
# Assay: as above
# Procedure, shortened: as §1
row,Binder,SPOT peptide array binding signal intensity
1,B1,≤ 0

# Target: CaLsb4
# Assay: as above
# Procedure, shortened: as §1
row,Binder,SPOT peptide array binding signal intensity
1,B1,23

# Target: CaMyo5
# Assay: as above
# Procedure, shortened: as §1
row,Binder,SPOT peptide array binding signal intensity
1,B1,33.6

# Target: CaNbp2
# Assay: as above
# Procedure, shortened: as §1
row,Binder,SPOT peptide array binding signal intensity
1,B1,3970
2,B2,≤ 0

# Target: CaRvs167
# Assay: as above
# Procedure, shortened: as §1
row,Binder,SPOT peptide array binding signal intensity
1,B1,12.8
2,B2,6.67

# Target: CaRvs167-3
# Assay: as above
# Procedure, shortened: as §1
row,Binder,SPOT peptide array binding signal intensity
1,B1,≤ 0
2,B2,≤ 0

# Target: CaSho1
# Assay: as above
# Procedure, shortened: as §1
row,Binder,SPOT peptide array binding signal intensity
1,B1,11.8
2,B2,2540

# Target: CaSla1-D1-D2
# Assay: as above
# Procedure, shortened: as §1
row,Binder,SPOT peptide array binding signal intensity
1,B1,54.5
2,B2,≤ 0

# Target: CaSla1-D3
# Assay: as above
# Procedure, shortened: as §1
row,Binder,SPOT peptide array binding signal intensity
1,B1,0.75
2,B2,≤ 0

# Target: ScAbp1
# Assay: as above
# Procedure, shortened: as §1
row,Binder,SPOT peptide array binding signal intensity
1,B1,11
2,B2,≤ 0

# Target: ScBbc1
# Assay: as above
# Procedure, shortened: as §1
row,Binder,SPOT peptide array binding signal intensity
1,B1,165
2,B2,≤ 0

# Target: ScBem1-D1
# Assay: as above
# Procedure, shortened: as §1
row,Binder,SPOT peptide array binding signal intensity
1,B1,6
2,B2,≤ 0

# Target: ScBzz1-D1
# Assay: as above
# Procedure, shortened: as §1
row,Binder,SPOT peptide array binding signal intensity
1,B1,17.5
2,B2,1

# Target: ScBzz1-D2
# Assay: as above
# Procedure, shortened: as §1
row,Binder,SPOT peptide array binding signal intensity
1,B1,12.8
2,B2,≤ 0

# Target: ScCyk3
# Assay: as above
# Procedure, shortened: as §1
row,Binder,SPOT peptide array binding signal intensity
1,B1,≤ 0
2,B2,≤ 0

# Target: ScFus1
# Assay: as above
# Procedure, shortened: as §1
row,Binder,SPOT peptide array binding signal intensity
1,B1,≤ 0
2,B2,≤ 0

# Target: ScHof1
# Assay: as above
# Procedure, shortened: as §1
row,Binder,SPOT peptide array binding signal intensity
1,B1,0.5
2,B2,1

# Target: ScHse1
# Assay: as above
# Procedure, shortened: as §1
row,Binder,SPOT peptide array binding signal intensity
1,B1,37
2,B2,≤ 0

# Target: ScLsb1
# Assay: as above
# Procedure, shortened: as §1
row,Binder,SPOT peptide array binding signal intensity
1,B1,0.25
2,B2,≤ 0

# Target: ScLsb2
# Assay: as above
# Procedure, shortened: as §1
row,Binder,SPOT peptide array binding signal intensity
1,B1,35
2,B2,≤ 0

# Target: ScLsb3
# Assay: as above
# Procedure, shortened: as §1
row,Binder,SPOT peptide array binding signal intensity
1,B1,152
2,B2,≤ 0

# Target: ScLsb4
# Assay: as above
# Procedure, shortened: as §1
row,Binder,SPOT peptide array binding signal intensity
1,B1,5
2,B2,10

# Target: ScMyo3
# Assay: as above
# Procedure, shortened: as §1
row,Binder,SPOT peptide array binding signal intensity
1,B1,1610
2,B2,≤ 0

# Target: ScMyo5
# Assay: as above
# Procedure, shortened: as §1
row,Binder,SPOT peptide array binding signal intensity
1,B1,1320
2,B2,≤ 0

# Target: ScNbp2
# Assay: as above
# Procedure, shortened: as §1
row,Binder,SPOT peptide array binding signal intensity
1,B1,6790
2,B2,≤ 0

# Target: ScPex13
# Assay: as above
# Procedure, shortened: as §1
row,Binder,SPOT peptide array binding signal intensity
1,B1,212
2,B2,1030

# Target: ScRvs167
# Assay: as above
# Procedure, shortened: as §1
row,Binder,SPOT peptide array binding signal intensity
1,B1,59.8
2,B2,≤ 0

# Target: ScSho1
# Assay: as above
# Procedure, shortened: as §1
row,Binder,SPOT peptide array binding signal intensity
1,B1,≤ 0
2,B2,5560

# Target: ScSla1-D1-D2
# Assay: as above
# Procedure, shortened: as §1
row,Binder,SPOT peptide array binding signal intensity
1,B1,265
2,B2,≤ 0

# Target: ScSla1-D3
# Assay: as above
# Procedure, shortened: as §1
row,Binder,SPOT peptide array binding signal intensity
1,B1,44
2,B2,3

# Target: SpAbp1-D1
# Assay: as above
# Procedure, shortened: as §1
row,Binder,SPOT peptide array binding signal intensity
1,B1,≤ 0
2,B2,≤ 0

# Target: SpBbc1
# Assay: as above
# Procedure, shortened: as §1
row,Binder,SPOT peptide array binding signal intensity
1,B1,22
2,B2,≤ 0

# Target: SpBzz1-D1
# Assay: as above
# Procedure, shortened: as §1
row,Binder,SPOT peptide array binding signal intensity
1,B1,258
2,B2,≤ 0

# Target: SpBzz1-D2
# Assay: as above
# Procedure, shortened: as §1
row,Binder,SPOT peptide array binding signal intensity
1,B1,18.1
2,B2,≤ 0

# Target: SpCyk3
# Assay: as above
# Procedure, shortened: as §1
row,Binder,SPOT peptide array binding signal intensity
1,B1,≤ 0
2,B2,1.5

# Target: SpHof1
# Assay: as above
# Procedure, shortened: as §1
row,Binder,SPOT peptide array binding signal intensity
1,B1,1.62
2,B2,1460

# Target: SpHof1-2
# Assay: as above
# Procedure, shortened: as §1
row,Binder,SPOT peptide array binding signal intensity
1,B1,2
2,B2,1970

# Target: SpHof1-3
# Assay: as above
# Procedure, shortened: as §1
row,Binder,SPOT peptide array binding signal intensity
1,B1,34
2,B2,734

# Target: SpHse1
# Assay: as above
# Procedure, shortened: as §1
row,Binder,SPOT peptide array binding signal intensity
1,B1,70.1
2,B2,0.75

# Target: SpLsb1
# Assay: as above
# Procedure, shortened: as §1
row,Binder,SPOT peptide array binding signal intensity
1,B1,36.8
2,B2,≤ 0

# Target: SpLsb4
# Assay: as above
# Procedure, shortened: as §1
row,Binder,SPOT peptide array binding signal intensity
1,B1,87.5
2,B2,≤ 0

# Target: SpMyo1
# Assay: as above
# Procedure, shortened: as §1
row,Binder,SPOT peptide array binding signal intensity
1,B1,2050
2,B2,≤ 0

# Target: SpNbp2
# Assay: as above
# Procedure, shortened: as §1
row,Binder,SPOT peptide array binding signal intensity
1,B1,264
2,B2,≤ 0

# Target: SpPex13
# Assay: as above
# Procedure, shortened: as §1
row,Binder,SPOT peptide array binding signal intensity
1,B1,≤ 0
2,B2,3

# Target: SpRvs167
# Assay: as above
# Procedure, shortened: as §1
row,Binder,SPOT peptide array binding signal intensity
1,B1,13.9
2,B2,5.67

# Target: SpSla1-D1-D2
# Assay: as above
# Procedure, shortened: as §1
row,Binder,SPOT peptide array binding signal intensity
1,B1,≤ 0
2,B2,≤ 0

# Target: SpSla1-D3
# Assay: as above
# Procedure, shortened: as §1
row,Binder,SPOT peptide array binding signal intensity
1,B1,≤ 0
2,B2,≤ 0
